BAZ2B inh = inhibitors of human BAZ2B bromodomain; Q9UIF8; Potency, µM (top dose mostly 114 µM), for inactives: at the top dose activity change, negative = inhibition, most hits filed as inhibitors; AlphaScreen BAZ2B-H3K14Ac peptide displacement; 4.4% of 360,000 active; further: on the % scale 0 is the no-effect control and ±100 the full control effect; nearly all actives have a fitted effect of over 60% in size
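Compounds, titrated to a top concentration of 110 uM, were incubated 30 min at room temperature with preformed BAZ2B/acetyl-K14 H3 peptide complex (50 nM each). Proximity signal was measured by AlphaScreen after 20 min with beads.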
HP1b chromo inh = HP1-beta chromodomain-methylated histone interaction inhibition; P83916; AlphaScreen HP1-beta / biotin-H3K9me3 peptide binding; Potency, µM (series often up to 114 µM), without a hit: top-dose activity change, negative = inhibition, usual class: inhibitors; 0.56% of 390,000 active; AID 540317; further: nearly all actives have a fitted effect of over 70% in size
Target sequence (P83916 whole entry, looked up): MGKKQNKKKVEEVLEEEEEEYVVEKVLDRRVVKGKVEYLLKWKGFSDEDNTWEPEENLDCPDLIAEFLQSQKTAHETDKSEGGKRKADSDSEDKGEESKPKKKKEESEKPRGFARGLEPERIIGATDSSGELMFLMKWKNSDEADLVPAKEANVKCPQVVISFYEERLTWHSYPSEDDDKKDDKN
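HP1-beta protein (50 nM final) preincubated 30 min at room temperature with biotinylated H3(1-18)K9me3 peptide (50 nM) in PBS pH 7.4, 0.01% Tween-20, then compound added for 30 min. AlphaScreen streptavidin donor/nickel chelate acceptor beads (10 ug/mL final), 30 min dark, luminescence read.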
G9a inh = blocks human histone lysine methyltransferase G9a. Q96KQ7. G9a H3K9 monomethylation, AlphaScreen, 2 h. 8.8% of 350,000 active. AID 504332. Potency, µM (titrated, usually from 102 µM), without a hit: top-dose activity, negative = inhibition, hits mostly inhibitors; further: on the % scale 0 is the no-effect control and ±100 the full control effect; nearly all actives have a fitted effect of over 75% in size
Target sequence (Q96KQ7 913-1193 limits assumed): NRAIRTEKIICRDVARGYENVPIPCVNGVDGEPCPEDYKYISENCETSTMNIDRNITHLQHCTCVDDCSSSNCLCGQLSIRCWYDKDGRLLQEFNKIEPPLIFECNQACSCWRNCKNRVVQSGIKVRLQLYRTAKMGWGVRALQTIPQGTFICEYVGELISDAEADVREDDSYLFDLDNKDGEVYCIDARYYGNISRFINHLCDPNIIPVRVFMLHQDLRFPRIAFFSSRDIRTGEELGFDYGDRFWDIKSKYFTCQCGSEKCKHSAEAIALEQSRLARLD
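Readings reflect AlphaScreen signal from monomethyl-H3K9 antibody detection. HMT at 20 nM; substrate b-H3K9 500 nM; cofactor SAM 20 uM; 2 h RT reaction; compounds tested as titrations in qHTS with 15 min preincubation.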
L3MBTL1 inh = blocks human L3MBTL1; Potency, µM (top dose mostly 57.1 µM), without a hit: top-dose activity, negative = inhibition, most hits filed as inhibitors; AlphaScreen L3MBTL1–H3K9me1 peptide binding; Q9Y468; 0.66% of 230,000 active; further: on the % scale 0 is the no-effect control and ±100 the full control effect; nearly all actives have a fitted effect of over 60% in size
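Displacement of a biotinylated histone H3(1-15) peptide monomethylated at Lys9 (75 nM) from L3MBTL1 (50 nM) was measured by AlphaScreen after a 30 min room-temperature compound incubation; cefsulodin titration served as intraplate control.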
JMJD2A Tudor inh = blocks the human JMJD2A Tudor domain; O75164; AID 504339; Potency, µM (doses to about 114 µM), for the others: top-dose activity change, negative = inhibition, most hits filed as inhibitors; AlphaScreen JMJD2A-Tudor / H3K4me3 peptide binding; 4.4% of 390,000 active; further: on the % scale 0 is the no-effect control and ±100 the full control effect; nearly all actives have a fitted effect of over 50% in size
* hit, by the source's call; ? = inconclusive; . = no result given; [ ] = remark or other dose. Sampled rows, rich in hits. Any-hit rate of the full collection: about 11%. The call rests on the fitted dose curve; in most records, active means well fitted inhibition curve with a large enough effect; inconclusive means small, poorly fitted or top-dose-only effect; inactive means no such curve, though single readings can be large or run the other way. Potency means the concentration at half of the fitted maximal effect.

SMILES	BAZ2B inh	HP1b chromo inh	G9a inh	L3MBTL1 inh	JMJD2A Tudor inh
CC(c1ccccc1)n1c(-c2ccncc2)n[nH]c1=S (stereo unspecified)	5%	15%	2.5µM*	.	18µM*
C[C@](Cc1ccc(O)c(O)c1)(NN)C(=O)O	.	.	2.2µM*	.	.
O=C(Nc1cccc(S(=O)(=O)NC2=NCCCCC2)c1)c1ccc(Cl)cc1	26%	35%	50µM*	4%	-3%
Cc1ccc(C(=O)N/C(=C\c2cn(C)c3ccccc23)C(=O)NCCCN2CCOCC2)cc1	-7%	16%	-12%[0.0925 µM]	.	-12%
Cc1ccc(N2CC(c3nnc(NC(=O)c4ccco4)s3)CC2=O)cc1Cl (stereo unspecified)	-1%	38%	13%[59 µM]	.	-12%
OC(COc1cccc2ccccc12)CN1CCN(c2ccccc2)CC1 (stereo unspecified)	?	-23%	50µM*	.	50µM*
CN1CCCC(OC(=O)COc2ccccc2)C1 (stereo unspecified)	-4%	11%	50µM*	3%	-5%
CC1=NN(c2ccc(C(=O)O)cc2)C(=O)/C1=C/c1ccc(-c2ccccc2F)o1	?	.	7.9µM*	.	.
CCCC(=O)NCC(c1ccc2c(c1)OCO2)N1CCOCC1 (stereo unspecified)	4%	25%[57 µM]	-10%[59 µM]	.	-12%
CCc1ccccc1NNC(=O)CCc1ccccc1	-3%	19%	28µM*	6%	-7%
Cc1ccc(S(=O)(=O)N(C(=O)c2ccco2)c2cc3sc(=O)oc3c3ccccc23)cc1	?	?	1.8µM*	-10%	?
Cc1cc(-c2n[nH]c(=S)n2Cc2ccccc2)cs1	-10%	-2%	1.3µM*	-2%	18µM*
O=[S+]([O-])(c1cc2ccccc2o1)N1CCN([S+](=O)([O-])c2c(F)cccc2F)CC1	.	.	.	.	-10%
CC1CC(C)(C)NC(=S)N1CCCC(=O)N1CCN(c2ccccc2F)CC1 (stereo unspecified)	-17%	-2%	0%[59 µM]	-3%	-22%
O=C(O)c1cccc(-n2cccc2C=C2C(=O)c3ccccc3C2=O)c1	?	-8%	50µM*	.	?
Cc1ccc(C)c(/C=N/n2cc(-c3ccccc3)[nH]c2=S)c1	-38%	0%	4µM*	-15%	?
Cc1ccc(NC(=O)c2sc3nc4c(cc3c2N)CN(Cc2ccccc2)CC4)cc1	-2%	75%	-38%[59 µM]	.	-23%
CC(C)NC(=O)C(=O)NCCc1ccc(Cl)cc1	7%	8%	1.1µM*	.	-20%
O=C(c1ccccc1)c1cccs1	2%	50%	22%	.	4%
Cc1ccc(CNC(=O)CS(=O)Cc2nc(-c3ccccc3C)oc2C)cc1 (stereo unspecified)	-31%	18%	50µM*	.	-18%
COc1cc(S(=O)(=O)N2CC(=O)Nc3ccccc32)ccc1NC(C)=O	1%	26%	40µM*	.	-12%
CN1CCC(N(C)C(=O)COc2ccccc2-c2ccccc2)CC1	12%	35%	7%[59 µM]	-9%	-11%
Brc1ccccc1OCCCCCN1CCCC1	-4%	.	4%[0.0925 µM]	-2%	.
CN(C)S(=O)(=O)c1cccc(N=c2scc(-c3ccc4c(c3)NC(=O)CO4)n2CC2CCCO2)c1 (stereo unspecified)	50µM*	?	-43%[12.7 µM]	.	?
Cc1ccc(C2c3[nH]c4ccccc4c3CCN2C(=O)CCc2ccccc2)cc1 (stereo unspecified)	?	0%[57 µM]	-31%[59 µM]	.	?
SMILES	BAZ2B inh	HP1b chromo inh	G9a inh	L3MBTL1 inh	JMJD2A Tudor inh
Cc1ccc(N/N=C/c2c(O)cc(C)oc2=O)cc1	?	46%	?	2%	-29%
Cc1c(C(=O)Nc2ccc(F)cc2)oc2ccc(S(=O)(=O)N3CCCCCC3)cc12	-7%	-16%	?	.	-19%
O=C(/C(=C/O)N=Nc1ccccc1)c1ccco1	?	?	-49%	-13%	?
Cc1cc(OCc2n[nH]c(=S)n2-c2ccccc2)ccc1Cl	-7%	8%	.	0%	?
CCCOc1ccc(N2C(=O)C3ON(c4ccccc4)C(CCC)C3C2=O)cc1 (stereo unspecified)	-1%	51%	40µM*	.	7%[57.1 µM]
O=C(CN1C(=O)COc2ccc(Cl)cc21)Nc1ccc(F)cc1	-4%	42%	23%[59 µM]	.	1%
CCOC(=O)c1cc2c(=Cc3ccc(N(C)C)cc3)c3ccccc3n2[n+]1C	.	50µM*	.	.	25µM*
Cc1cc(C)nc(Nc2n[nH]c(COc3ccc(Cl)cc3)n2)n1	8%	25%	11%[59 µM]	8%	4%
CN(C)CCOCCOc1ccc(Cl)cc1C(C)(C)C	50µM*	?	8.9µM*	0%	3.2µM*
CCNC(=O)N(C)C[C@H]1N[C@@](C)(C(=O)OC)[C@H]2C(=O)N(C)C(=O)[C@@H]12	.	27%	.	-1%	89µM*
Cc1ccn2c(-c3n[nH]c(=S)n3Cc3ccccc3)c(C)nc2c1	-7%	?	7.1µM*	5%	3.5µM*
COc1ccc(-c2cc(C(=O)Nc3cccc(O)c3)on2)cc1OC	?	-9%	14µM*	.	?
CC(C)c1cc(CNC(=O)c2ccc(OC3CCN(Cc4ccccn4)CC3)cc2)on1	56µM*	2%	?	.	45µM*
CCC(=O)c1ccc(OCC(O)CNC2CCCC2)cc1 (stereo unspecified)	-6%	31%	?	-3%	-13%
O=c1c2sc3ccccc3c2n(Cc2cccc(C(F)(F)F)c2)c(=O)n1Cc1ccc(F)cc1	23%	76%	31%[59 µM]	.	-21%
CCN1CCN(c2ccc(S(=O)(=O)N3CCCCC3)cc2NC(=O)Cc2c(F)cccc2Cl)CC1	-24%	-2%	.	.	-23%
CC(C)[C@@H]1NC(=O)c2cc([N+](=O)[O-])cc(I)c2NCC[C@@H](C(N)=O)NC(=O)[C@H](CO)NC1=O	?	.	13µM*	-8%	.
Cc1cccc(C)c1NC(=O)c1sccc1SCC#N	-3%	20%	11µM*	9%	-13%
O=C1Nc2c(c(=O)[nH]c(=O)n2-c2ccc(F)cc2)C1(NS(=O)(=O)c1ccc(Cl)cc1)C(F)(F)F (stereo unspecified)	-3%	22%	4%[59 µM]	.	-4%
Cc1cc(C(=O)NCC2COc3ccccc3O2)c2ccccc2n1 (stereo unspecified)	-17%	36%	45µM*	-1%	-3%
CCCn1c(O)c(CN2CCCCC2)c(C)c(C#N)c1=O	-13%	-13%	-20%[59 µM]	-11%	?
COc1ccc(-c2nc(NC(=O)C3CC(=O)N(Cc4ccco4)C3)sc2C)cc1 (stereo unspecified)	?	-17%	-9%[2.33 µM]	-4%	?
CC1CCN(S(=O)(=O)CCNC(=O)c2ccccc2)CC1	-5%	19%	9%	4%	-14%
Cc1nc2c(ccc3nc(NC(=O)c4ccc5c(c4)OCCO5)sc32)s1	-37%	30%	28µM*	-5%	?
COc1ccc(CCNC(=S)Nc2cccc3ccccc23)cc1	?	17%	-14%[59 µM]	-6%	-18%
COCCn1c(SCCN2CCCCC2)nc2ccccc2c1=O	?	?	?	-8%	2.2µM*
CC1CCN(CCCCOc2ccccc2-c2ccccc2)CC1	79µM*	?	13µM*	-8%	4.5µM*
